# Data published in the supplement of paper PMC10338343.
# ± gives the standard deviation.
# Tested on: MILI (PIWIL2) piRISC loaded with L1MC piRNA (26 nt)
# Assay: pre-steady-state target cleavage rate (min^-1); guide: L1MC piRNA 5'p-UAACUAAAUACUAUGCAAGCUGUAGG; MIWI and MILI are mouse PIWI proteins and EfPiwi is from a freshwater sponge; tags in brackets are library labels; higher = faster piRNA-guided slicing of the target
# Summary of the method: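 In Cleave-'n-Seq, a transcribed, DNA-blocked target RNA library (0.1 nM) was combined with 1 nM active affinity-purified piRISC bearing one synthetic guide, with or without 500 nM GTSF1 partner protein. Reactions ran in HEPES–potassium acetate buffer at 33 °C for 0–8 or 0–960 min. Uncleaved targets were sequenced and normalised to depth and to weakly complementary targets, three trials were pooled, and k3 was capped at 0.0001 min^-1. The pre-steady-state cleavage rate was obtained by fitting a burst-and-steady-state model.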
# [1] = auxiliary factor: 500 nM mouse GTSF1
# [2] = auxiliary factor: none (no GTSF1)
Sequence,pre-steady-state target cleavage rate [1],pre-steady-state target cleavage rate [2]
UCCUGGAUGUGCUUGCAUAGUAUUUCGUUA,0.0261 ± 0.0098,–
UCCUGGAUGUCGAACGAUAGUAUAAUGUUA,–,< 0.0001
UCCUGGAACAGCUUGCAUAGUUUUUACAAA,0.00599 ± 0.0038,–
UCCUGGAACAGGAUGCAUAGUAUUUUCAAA,0.0202 ± 0.0076,–
UCCUGGAUGAGCUUGCAUAGUAUUCUAGUUA,0.165 ± 0.029,–
UCCUGCUACAGCUUGCAUUCUAUUUACAAA,0.0141 ± 0.0062,–
UCCUGGAUGAGCUUGCAUAGAAUUUAGUUA,0.0653 ± 0.017,–
UCCUGCUACAGCUUGCAAUCUAUUUAGUAA,0.0639 ± 0.022,–
UCCUGGAUGUCGAACGUAAGUAAUUAGAUA,< 0.0001,–
UCCUGGAUGUCGAACCAUAGUAUUUGAGUUA,< 0.0001,–
UCCUGGAUGUCGAUGCAUAGAUAAAUCAAA [g11:g17:cont:t1A],–,< 0.0001
UCCUGGUACAGCUUGCAUAGGAUUUAGUUA,0.00737 ± 0.0052,–
UCCUGGAUGAGCUUGCAUAGAAUUUUGUUA,0.0139 ± 0.0063,–
UCCUGGUACAGCUUGCUUAGUAUUUUCAAA,0.0244 ± 0.0078,–
UCCUGGAUCAGCUUGCAAUGUAUUUACAAA,0.0196 ± 0.0061,–
UCCUGGAUGUGCUUGCAAAGUAUUUAGAUA,0.0284 ± 0.008,–
UCCUGGAUGUGCUUGCAUAGUAUUUACUUA,0.0325 ± 0.0094,–
UCCUGGAUCACGAUGCAUAGUAUUUAGAAA,0.111 ± 0.017,–
UCCUGGAUGUCGAAGCAUCGUAUUUAGUUA,0.00755 ± 0.0031,–
UCCUGCUAGAGCUUGCAUAGUUUUUAGUUA,0.0598 ± 0.012,–
UCCUGGAUCAGCUUGCUUAGUAUUUAGAUA,0.15 ± 0.023,–
UCCUGGAUGUCGAACGUAUGAAUUUUGUUA,–,< 0.0001
UCCUGGAUCAGCUUGCAUAGUAUAUACUUA,0.0182 ± 0.0062,–
UCCUGGAUGUCGAUGCAUAGUAAUUAGUAA,0.0439 ± 0.013,–
UCCUGGAUGUGCAAGCAUAGUAUUUAGUAA,0.0583 ± 0.013,–
UCCUGGAUCAGCUUGCAUACUAUUUAGAAA,0.0141 ± 0.0069,–
UCCUCCUACAGCUUGCAUAGAUAUUAGUAA,0.015 ± 0.007,–

Sequence,pre-steady-state target cleavage rate [1],pre-steady-state target cleavage rate [2]
UCCUGGAUCACCUUGCAUAGAAUUUAGUUA,0.017 ± 0.0097,–
UCCUGGAUCAGCUUGCAUAGUAUAUUCAAA,0.0428 ± 0.01,–
UCCUGGAUCAGGAUGCAUAGUAUUUACAAA,0.0127 ± 0.0048,–
UCCUGGUAGUGCUUGCAUAGUAUUUUCAAA,0.00481 ± 0.0037,–
UCCUGGAUCACGUUGCAUAGUAUUUACAAA,0.0591 ± 0.015,–
UCCUGGAUGUCGAUGCAUAGUAUUCUAGUUA,0.115 ± 0.023,–
UCCUGGUACAGCUUGCAGUAGUAUUUAGUUA,0.00495 ± 0.0037,–
UCCUGGAUGACCUUGCAUAGAAUUUAGUUA,0.023 ± 0.012,–
UCCUGGAUGUGCUUGCAUAGUAAAAAGUUA,0.0196 ± 0.0079,–
UCCUGGAUGUCGAACGUAUCUAUUAAGUUA,–,< 0.0001
UCCUGGUACACCUUGCAUAGUAUUUUCAAA,0.0291 ± 0.016,–
UCCUCCUACAGCUUGCAUUCUAUUUAGAAA,0.0122 ± 0.0056,–
UCCUGGAUGUGCUUGCAUAGAUAUUUAGUUA,–,0.00495 ± 0.0023
UCCUGGAUGUCGUUGCAUAGUUAAUAGUUA,–,0.00434 ± 0.0022
UCCUGGAUGUCCUUGGAUAGUAUUUAGAUA,0.129 ± 0.035,–
UCCUGGAUGUCCUUGCAUAGUAUUAUGUUA,0.00972 ± 0.0046,–
UCCUGGAUCUGCUUGCAUAGUAUUUAGAAA,0.0794 ± 0.019,–
UCCUGGUACAGCUUGCAUACUAUUUUGUUA,0.0288 ± 0.011,–
UCCUGGUACAGCUUGCAUAGUAUUAUCUUA,0.0311 ± 0.014,–
UCCUGGAUGUCGAAGCAUAGUAUUUAGUA,0.0246 ± 0.008,–
UCCUGGAUCAGCUUGCAAAGUAUUUUCAAA,0.00923 ± 0.0045,–
UCCUGGAUGUCGAACCAUAAUAUUUAGUUA,–,< 0.0001
UCCUGGUACAGCUUGCAUAGUAAAAAGUAA,0.031 ± 0.013,–
UCCUGGAUGUGCUUGCAUAGAAUUUAGUUA,0.0203 ± 0.0071,–
UCCUGGAUGUGCUUGCAUACUAUUUAGUAA,0.00943 ± 0.0038,–
UCCUCCUACAGCUAGCAUAGUAUUUUCAAA,0.137 ± 0.027,–
UCCUGGAUGUCGAACCAUAGUUUUUAGUAA,–,< 0.0001
